TsaE inh: displaces an ADP probe from E. coli YjeE (TsaE). Potency, µM. P0AF67. AID 605. purified YjeE enzyme, qHTS inhibition assay. hit rate 0.05% among 71,000
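Fluorescence polarization of a BODIPY Texas Red–ADP probe (2 uM) bound to purified YjeE (10 uM) was read after 15 min room-temperature incubation with compounds. Loss of polarization marks inhibitors; ADP serves as titrated control.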
Tau filament bind: binders of human tau filaments; P10636; recombinant tau filaments, thioflavin S fluorescence, 15 h; filaments grown with octadecylsulfate alongside compound; Potency, µM (series often up to 57.1 µM), for the others: top-dose activity change, negative = inhibition; hit rate 2% among 71,000;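 note: potency is the fitted concentration of half-maximal effect; % is set by controls: 0 for no effect and ±100 for the full control effect; actives lower thioflavin S fluorescence by blocking filaments or displacing dye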
Target sequence (P10636 whole entry, looked up): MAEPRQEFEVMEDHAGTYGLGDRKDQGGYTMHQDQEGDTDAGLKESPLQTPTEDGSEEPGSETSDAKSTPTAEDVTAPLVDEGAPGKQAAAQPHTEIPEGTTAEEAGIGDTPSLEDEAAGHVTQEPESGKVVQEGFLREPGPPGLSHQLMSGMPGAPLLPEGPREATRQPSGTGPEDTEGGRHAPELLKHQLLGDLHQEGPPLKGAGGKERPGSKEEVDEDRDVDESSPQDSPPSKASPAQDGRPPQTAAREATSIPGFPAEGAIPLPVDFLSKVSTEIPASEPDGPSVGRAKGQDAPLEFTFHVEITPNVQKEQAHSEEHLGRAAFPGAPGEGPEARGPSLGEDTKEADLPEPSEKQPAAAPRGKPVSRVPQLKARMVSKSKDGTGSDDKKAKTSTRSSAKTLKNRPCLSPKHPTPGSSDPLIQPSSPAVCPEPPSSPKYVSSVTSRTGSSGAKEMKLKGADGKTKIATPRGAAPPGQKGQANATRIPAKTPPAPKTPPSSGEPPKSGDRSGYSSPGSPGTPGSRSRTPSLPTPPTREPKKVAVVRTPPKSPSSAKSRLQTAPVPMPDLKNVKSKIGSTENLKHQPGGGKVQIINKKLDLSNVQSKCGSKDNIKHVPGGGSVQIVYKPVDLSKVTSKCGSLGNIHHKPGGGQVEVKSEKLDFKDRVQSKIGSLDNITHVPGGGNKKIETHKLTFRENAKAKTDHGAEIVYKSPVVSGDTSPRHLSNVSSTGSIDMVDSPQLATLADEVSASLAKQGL
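Thioflavine S fluorescence (ex 450, em 510 nm) reports filaments formed from 1 uM human tau plus 30 uM ODS over 15 h at 37 C (10 mM HEPES pH 7.4, 100 mM NaCl, 5 mM DTT); compounds displacing dye or blocking filaments lower signal.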
DNA Pol III inh: DNA polymerase III holoenzyme inhibition. reconstituted DNA polymerase III holoenzyme replication, biochemical. Potency, µM (top dose mostly 57.1 µM), for inactives: at the highest dose activity change, negative = inhibition. hit rate 0.25% among 71,000. AID 603; note: potency is the fitted concentration of half-maximal effect; % is set by controls: 0 for no effect and ±100 for the full control effect
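Reconstituted *E. coli* holoenzyme (0.35 nM Pol III, 1 nM beta, 154 nM SSB, 2 nM primase) was preincubated with compound for 15 min at RT. Synthesis on 1.4 nM ssM13Gori ran 35 min, then was stopped with PicoGreen/EDTA and read as dsDNA fluorescence.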
BRCT PPI red: disrupts BRCA1 BRCT binding to phosphoprotein, red fluorophore readout; BRCT-phosphopeptide binding, red fluorescence polarization; Potency, µM (highest dose often 76.9 µM), inactives show top-dose activity change, negative = inhibition, most hits filed as inhibitors; hit rate 0.03% among 75,000; P38398; note: % is set by controls: 0 for no effect and ±100 for the full control effect
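Rhodamine-labelled pBACH1 10-mer (100 nM) bound to BRCT domain (100 nM) at pH 7.3; compounds incubated 12 min room temperature, polarization read. Free peptide defines full inhibition; unlabelled decapeptide titrated as control.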
Hsp90 Hop PPI: changes Hsp90-Hop TPR2A binding signal, up or down. AlphaScreen TPR2A-His6 binding biotin-Hsp90 C-terminal peptide. Potency, µM (series often up to 57 µM), for inactives: at the highest dose activity change, negative = inhibition. hit rate 0.44% among 71,000; active = well fitted curve in either direction with a large enough effect; inconclusive = small, poorly fitted or top-dose-only effect, or another doubt; note: potency is the fitted concentration of half-maximal effect; % is set by controls: 0 for no effect and ±100 for the full control effect
BRCT PPI green: inhibitors of human BRCA1 BRCT-phosphoprotein interaction (green fluorophore); BRCA1 BRCT-phosphopeptide binding, green fluorescence polarization; Potency, µM (top dose mostly 76.9 µM), inactives show at the highest dose activity change, negative = inhibition, hits mostly inhibitors; hit rate 0.05% among 75,000;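 note: potency is the fitted concentration of half-maximal effect; plate controls were peptide without protein for full effect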
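Compounds were incubated for 12 min at room temperature with a complex of 100 nM fluorescein-tagged pBACH1 decapeptide and 250 nM His-tagged BRCT protein. Buffer was phosphate pH 7.3 with EDTA, DTT and Tween 20. Disruption of binding lowers the polarization signal.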
* = called active by the depositor; i = inactive; ? = inconclusive; / = no result given; ! = repeats disagree; [ ] = dose if it differs, or a comment. Hits are enriched below; roughly 2.3% of the tested compounds scored in any of these assays. Unless noted, calls come from the whole dose curve; as a rule, active = well fitted curve in the direction sought with a large enough effect; inconclusive = small, poorly fitted or top-dose-only effect, or another doubt; inactive = no such curve, though single readings can be large; an effect the other way counts as inactive or inconclusive.

SMILES	TsaE inh	Tau filament bind	DNA Pol III inh	BRCT PPI red	Hsp90 Hop PPI	BRCT PPI green
COC(=O)c1ccccc1NS(=O)(=O)c1ccc2c3c(cccc13)C(=O)N2	i	15.8µM*	1.9%	0.7%	11.4%	2.9%
O=C(Nc1nc(-c2ccccn2)cs1)c1ccc(Cl)s1	i	118.3%	-3.4%	6.8%	7.94µM*	-2.4%
Cc1cnc(CNc2ncncc2-c2ccccc2C)cn1	i	-8.1%	7.0%	-1.0%	0.2%	-2.2%
CC1(C)OCC([C@H](O)C2=CCCCC2=O)CO1	/	/	/	0.4%[15.4 µM]	/	-0.7%[15.4 µM]
CC[C@@H](c1ccccc1)n1c(=O)n2n(c1=O)[C@H]1[C@H](O)[C@H]3O[C@H]3C(=O)[C@H]1CC2	/	/	/	2.8%[15.4 µM]	/	-0.1%[15.4 µM]
Cc1noc(C)c1C(=O)N1CCC[C@@]2(CCN(c3cccc(-c4ccccc4)c3)C2)C1	i	2.8%	-14.3%	-2.0%	0.2%	2.3%
COc1ccccc1N1CCN(S(=O)(=O)c2ccc3c4c(cccc24)C(=O)N3)CC1	i	-29.9%	-1.2%	0.7%	-12.9%	-0.9%
CN1CCN(c2ncc3nc(-c4cccs4)c(=O)n(-c4ccccc4)c3n2)CC1	i	i	6.8%	1.1%	7.0%	1.0%
COc1ccc(N2CCC(CNC(=O)Nc3ccc(OC)cc3OC)C2)cc1 (stereo not drawn)	i	20µM*	4.9%	0.7%	?	0.8%
CC(C)C1Nc2ccc(S(N)(=O)=O)cc2C2C=CCC21 (stereo not drawn)	i	109.0%	-1.0%	-0.9%	-29.5%	2.5%
CN1CCN(c2ccc3nc(-c4ccc5nc(-c6ccc(O)cc6)[nH]c5c4)[nH]c3c2)CC1	i	52.7%[11.4 µM]	2µM*	-1.7%[15.4 µM]	-3.5%[11 µM]	0.8%[15.4 µM]
COC(=O)NC(CC(C)=O)c1ccco1 (stereo not drawn)	/	/	/	0.8%[15.4 µM]	/	-0.8%[15.4 µM]
Nc1ncnc2nc(-c3ccc(N4CCOCC4)nc3)cc(-c3cccc(Br)c3)c12	/	/	/	0.6%	/	3.7%
COc1cc2nc(N3CC=[N+](C(=O)c4ccco4)CC3)nc(N)c2cc1OC	i	7.1%	3.6%	1.5%	-9.0%	-1.8%
Cc1ccc(NC(=O)CC2Nc3ccccc3NC2=O)cc1Cl (stereo not drawn)	i	20µM*	-1.0%	2.1%	8.5%	-3.2%
c1ccc(C[n+]2cccc(-c3cc4ccccc4[nH]3)c2)cc1	i	0.316µM*	-7.8%[11.4 µM]	1.1%[15.4 µM]	-2.4%[11 µM]	-2.1%[15.4 µM]
Oc1ccccc1-c1cc(-c2ccccc2Cl)[nH]n1	i	-9.2%	6.6%	-0.8%	2.3%	-3.0%
C=C(C)COc1ccc(-c2ncncc2Oc2ccc(OC)cc2)c(O)c1	i	20µM*	1.0%	-0.6%	13.4%	2.8%
COc1ccc2nc3c(cc2c1)c(NC(=O)c1cccs1)nn3CC(C)C	i	116.4%	2.0%	-0.5%	25.1µM*	-1.3%
Cc1ccc(O)c(-c2cc(-c3ccccc3C)[nH]n2)c1	i	25.1µM*	4.4%	0.4%	9.3%	-0.7%
CCC(C)n1cnc2c(c1=O)c1nc3ccccc3nc1n2Cc1ccccc1OC (stereo not drawn)	i	3.98µM*	-0.5%	0.9%	0.2%	-2.7%
COc1ccc(C(=O)Nc2ccc(N3CCOCC3)cc2)cc1OC	i	-18.1%	0.9%	-1.6%	-3.4%	-1.7%
CCC(C)C(NC)C(=O)O (stereo not drawn)	/	/	/	1.5%	/	1.0%
OC(CN(c1ccccc1)c1ccccc1)Cn1cnc2ccccc21 (stereo not drawn)	i	12.6µM*	4.8%	-1.6%	-23.4%	-1.4%
Cc1cccc(S(=O)(=O)c2c(N)n(Cc3ccco3)c3nc4ccccc4nc23)c1	i	374.4%	-2.5%	0.6%	3.4%	9.3%
SMILES	TsaE inh	Tau filament bind	DNA Pol III inh	BRCT PPI red	Hsp90 Hop PPI	BRCT PPI green
c1ccc(-c2ccc(N3CCCC4(CCNCC4)C3)cc2)cc1	i	3.16µM*	-5.3%	0.2%	?	1.3%
O=c1c(-c2cccs2)nc2cncnc2n1Cc1ccccc1	i	119.7%	-9.5%	0.6%	7.3%	2.1%
CCCn1c(C)nc2c(c1=O)c1nc3ccccc3nc1n2CCC1=CCCCC1	i	159.6%	-6.7%	0.0%	-1.8%	-0.2%
CCc1ccc(C2C(C#N)=C(N)SC(N)=C2C#N)cc1	i	11.8%[11.4 µM]	1.5%[11.4 µM]	2.0%	-4.4%[11 µM]	120.3%
CC(=O)c1cccc(NC(=O)C2CCN(S(=O)(=O)c3ccc(C)cc3)CC2)c1	i	4.8%	-5.4%	1.3%	1.5%	4.4%
CC(C)(C)CC(C)(C)c1cc(O)c(O)c(CN2CCCCC2)c1	i	?	-11.2%[11.4 µM]	1.4%[15.4 µM]	-7.3%[11 µM]	0.3%[15.4 µM]
CC(C)CO/N=C1/[C@H]2O[C@@H]2[C@@H](O)[C@H]2[C@H]1CCn1c(=O)n(C)c(=O)n12	/	/	/	0.8%[15.4 µM]	/	1.1%[15.4 µM]
COc1ccc(CCN(C)CCC[C@@](C#N)(c2cc(OC)c(OC)c(OC)c2)C(C)C)cc1OC	i	-21.9%	2.7%	-0.9%	-10.4%	-2.3%
COc1cc2ccccc2cc1C(=O)Nc1ccc(N2CCN(C)CC2)cc1	i	3.16µM*	-6.1%	-0.8%	-14.9%	0.0%
Cc1ccc2c(c1)N(C(=O)CSc1nncn1C)C(C)(C)c1ssc(=S)c1-2	i	15.8µM*	-5.6%	-1.4%	?	-0.8%
C1=CC2c3ccccc3NC(c3ccncc3)C2C1 (stereo not drawn)	i	7.94µM*	-1.5%	-0.4%	?	-1.5%
C/C(=N\NC(=O)c1ccncc1)c1ccc2ccccc2c1O	i	78.1%[11.4 µM]	5.3%[11.4 µM]	0.1%[15.4 µM]	-13.6%[11 µM]	145.9%[15.4 µM]
CCC(C)NC(=O)c1ccccc1C(=O)NC(C)CC (stereo not drawn)	i	3.2%	-2.8%	-2.1%	-1.5%	-1.7%
CO[C@@H]1COC(=O)[C@H](C)NC(=O)C/C=C\[C@@H](C)[C@H](OC)COC(=O)[C@H](C)NC(=O)C/C=C\[C@H]1C	/	/	/	0.3%[15.4 µM]	/	-0.6%[15.4 µM]
Cc1ccc(-c2cc(-c3ccccc3Cl)c(C#N)c(N)n2)o1	i	12.6µM*	-3.7%	0.4%	-7.6%	1.4%
COc1ccc(-n2c(=O)c(-c3cn(C)c4ccccc34)nc3cncnc32)cc1	i	6.8%	0.3%	-0.7%	-4.5%	11.9%
O=C1CCC=C1[C@@H](O)CCc1ccccc1	/	/	/	1.7%[15.4 µM]	/	-1.8%[15.4 µM]
O=[N+]([O-])c1ccc2c(N=Nc3ccc4ccccc4c3O)c(O)cc(S(=O)(=O)O)c2c1	7.94µM*	3.16µM*	-19.3%[11.4 µM]	-3.2%[15.4 µM]	?	-1.9%[15.4 µM]
COCC(=O)N1CCC2(CC1)CN(c1ccccn1)C2	i	-2.1%	-2.6%	-0.5%	7.6%	-2.2%
CCN(CC)c1ccc(NC(=O)CN2CCN(c3ccc(F)cc3)CC2)cc1	i	?	-5.6%	1.1%	-24.5%	-1.8%
